About 8,800 targets were measured; listed, in parts, are those with a hit and a random draw of the rest. About 0.5% of all pairs of compound and target were hits. Values without a mark were called inactive.
Legend:
Test in all cases: log2 fold change, soluble protein after heating vs DMSO (PISA); higher = thermal stabilisation; K562 lysate, 10 uM; active = over 0.2 and 3.5 SD of the protein, either way, in both replicates (recomputed)
alvocidib = compound: CN1CC[C@H](c2c(O)cc(O)c3c(=O)cc(-c4ccccc4Cl)oc23)[C@H](O)C1 [alvocidib]
Summary of the method: (§1)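 The values are log-two fold changes in thermal stability compared with solvent controls and come from duplicates. They were obtained by TMTpro 16plex LC-MS/MS, with channel sums equalised, on the supernatant after 21,000xg for 90 min. That supernatant came from crude K562 extract at 1 mg/mL protein treated with 10 μM compound for 30 min, heated for 3 min across 48°C-58°C, pooled and brought to 0.5% NP-40 at 4°C.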

Tubastatin A = compound: CN1CCc2c(c3ccccc3n2Cc2ccc(C(=O)NO)cc2)C1 [Tubastatin A]
Summary of the method: as §1

[1] = compound: CNC(=O)C1=CC=CC=C1NC2=NC(=NC=C2Cl)NC3=C(C=C(C=C3)N4CCOCC4)OC
Summary of the method: as §1

defactinib = compound: CNC(=O)c1ccc(Nc2ncc(C(F)(F)F)c(NCc3nccnc3N(C)S(C)(=O)=O)n2)cc1 [defactinib]
Summary of the method: as §1

[2] = compound: CNc1nc(-c2ccc3c(N)n[nH]c3c2)cc(N2C[C@@H](C(=O)NC3CCCCC3)CC[C@H]2C)n1
Summary of the method: as §1

encorafenib = compound: COC(=O)N[C@@H](C)CNc1nccc(-c2cn(C(C)C)nc2-c2cc(Cl)cc(NS(C)(=O)=O)c2F)n1 [encorafenib]
Summary of the method: as §1

[3] = compound: COC(=O)[C@H](CCSC)NC(=O)C1=C(C=C(C=C1)NC[C@H](CS)N)C2=CC=CC=C2
Summary of the method: as §1

alisertib = compound: COc1cc(Nc2ncc3c(n2)-c2ccc(Cl)cc2C(c2c(F)cccc2OC)=NC3)ccc1C(=O)O [alisertib]
Summary of the method: as §1

[4] = compound: COc1cc2nc(-c3cc(F)ccc3O)nc(N[C@@H]3CNC[C@H]3C(C)(C)O)c2cc1OC
Summary of the method: as §1

gefitinib = compound: COc1cc2ncnc(Nc3ccc(F)c(Cl)c3)c2cc1OCCCN1CCOCC1 [gefitinib]
Summary of the method: as §1

Sequence of UniProt Q9HD34 (Q9HD34 whole entry, looked up): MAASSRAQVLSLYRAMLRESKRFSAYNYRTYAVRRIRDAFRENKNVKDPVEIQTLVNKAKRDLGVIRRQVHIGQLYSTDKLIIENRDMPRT
Sequence of UniProt Q14693 (Q14693 whole entry, looked up): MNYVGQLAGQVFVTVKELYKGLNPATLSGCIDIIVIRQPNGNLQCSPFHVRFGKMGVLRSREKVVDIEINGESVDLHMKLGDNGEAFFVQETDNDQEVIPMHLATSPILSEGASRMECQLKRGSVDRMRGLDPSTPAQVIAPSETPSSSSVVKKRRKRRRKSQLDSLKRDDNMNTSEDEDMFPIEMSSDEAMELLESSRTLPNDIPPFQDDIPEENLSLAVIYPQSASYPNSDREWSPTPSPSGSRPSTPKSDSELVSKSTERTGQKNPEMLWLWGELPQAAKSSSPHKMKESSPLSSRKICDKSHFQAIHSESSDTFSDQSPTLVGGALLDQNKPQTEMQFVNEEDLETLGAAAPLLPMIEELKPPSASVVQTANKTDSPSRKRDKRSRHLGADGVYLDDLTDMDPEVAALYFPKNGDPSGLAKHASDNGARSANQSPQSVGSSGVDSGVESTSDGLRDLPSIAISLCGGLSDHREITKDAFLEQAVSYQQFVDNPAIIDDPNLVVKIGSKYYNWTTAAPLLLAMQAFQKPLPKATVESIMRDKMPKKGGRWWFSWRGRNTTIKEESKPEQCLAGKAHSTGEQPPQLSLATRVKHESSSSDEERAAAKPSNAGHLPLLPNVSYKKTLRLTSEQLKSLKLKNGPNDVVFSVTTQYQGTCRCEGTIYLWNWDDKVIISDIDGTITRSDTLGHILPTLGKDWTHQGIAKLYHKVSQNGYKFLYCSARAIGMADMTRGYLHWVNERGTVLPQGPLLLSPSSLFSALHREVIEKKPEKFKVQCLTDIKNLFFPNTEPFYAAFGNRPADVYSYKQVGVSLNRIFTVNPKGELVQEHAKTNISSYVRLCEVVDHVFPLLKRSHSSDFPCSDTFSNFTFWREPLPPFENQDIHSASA
Sequence of UniProt Q14807 (Q14807 whole entry, looked up): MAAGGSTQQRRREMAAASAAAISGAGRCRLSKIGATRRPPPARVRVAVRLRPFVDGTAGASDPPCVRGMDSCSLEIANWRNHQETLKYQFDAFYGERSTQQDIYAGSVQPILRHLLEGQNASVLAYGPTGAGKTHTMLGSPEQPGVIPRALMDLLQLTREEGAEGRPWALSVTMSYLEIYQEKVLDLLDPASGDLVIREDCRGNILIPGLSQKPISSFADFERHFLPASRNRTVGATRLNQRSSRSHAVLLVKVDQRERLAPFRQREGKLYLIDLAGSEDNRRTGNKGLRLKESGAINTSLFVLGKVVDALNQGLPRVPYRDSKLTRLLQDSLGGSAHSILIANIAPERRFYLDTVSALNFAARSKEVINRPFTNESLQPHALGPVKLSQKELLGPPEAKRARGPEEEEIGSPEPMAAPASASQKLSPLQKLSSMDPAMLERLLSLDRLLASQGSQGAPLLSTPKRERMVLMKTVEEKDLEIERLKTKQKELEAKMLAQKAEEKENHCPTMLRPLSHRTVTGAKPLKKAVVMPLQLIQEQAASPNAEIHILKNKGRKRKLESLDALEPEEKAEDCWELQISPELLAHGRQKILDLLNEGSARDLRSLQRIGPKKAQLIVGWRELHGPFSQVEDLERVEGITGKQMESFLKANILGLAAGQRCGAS
Sequence of UniProt P01116 (P01116 whole entry, looked up): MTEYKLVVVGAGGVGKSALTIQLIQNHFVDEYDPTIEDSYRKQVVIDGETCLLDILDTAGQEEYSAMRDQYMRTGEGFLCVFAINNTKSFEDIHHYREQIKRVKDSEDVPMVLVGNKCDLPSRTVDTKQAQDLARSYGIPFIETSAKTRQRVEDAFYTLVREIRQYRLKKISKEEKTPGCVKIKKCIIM
Sequence of UniProt P45983 (P45983 whole entry, looked up): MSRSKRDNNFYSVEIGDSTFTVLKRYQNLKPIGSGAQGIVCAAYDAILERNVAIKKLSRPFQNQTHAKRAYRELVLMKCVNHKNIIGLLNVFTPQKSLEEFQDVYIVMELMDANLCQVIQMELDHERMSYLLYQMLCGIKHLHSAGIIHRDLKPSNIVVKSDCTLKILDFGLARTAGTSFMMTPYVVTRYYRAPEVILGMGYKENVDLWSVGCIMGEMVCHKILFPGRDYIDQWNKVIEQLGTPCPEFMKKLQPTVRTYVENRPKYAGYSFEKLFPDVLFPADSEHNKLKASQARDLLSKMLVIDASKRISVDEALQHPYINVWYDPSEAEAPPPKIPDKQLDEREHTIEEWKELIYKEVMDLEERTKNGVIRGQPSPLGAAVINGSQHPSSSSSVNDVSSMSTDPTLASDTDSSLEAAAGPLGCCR
Sequence of UniProt P27448 (P27448 whole entry, looked up): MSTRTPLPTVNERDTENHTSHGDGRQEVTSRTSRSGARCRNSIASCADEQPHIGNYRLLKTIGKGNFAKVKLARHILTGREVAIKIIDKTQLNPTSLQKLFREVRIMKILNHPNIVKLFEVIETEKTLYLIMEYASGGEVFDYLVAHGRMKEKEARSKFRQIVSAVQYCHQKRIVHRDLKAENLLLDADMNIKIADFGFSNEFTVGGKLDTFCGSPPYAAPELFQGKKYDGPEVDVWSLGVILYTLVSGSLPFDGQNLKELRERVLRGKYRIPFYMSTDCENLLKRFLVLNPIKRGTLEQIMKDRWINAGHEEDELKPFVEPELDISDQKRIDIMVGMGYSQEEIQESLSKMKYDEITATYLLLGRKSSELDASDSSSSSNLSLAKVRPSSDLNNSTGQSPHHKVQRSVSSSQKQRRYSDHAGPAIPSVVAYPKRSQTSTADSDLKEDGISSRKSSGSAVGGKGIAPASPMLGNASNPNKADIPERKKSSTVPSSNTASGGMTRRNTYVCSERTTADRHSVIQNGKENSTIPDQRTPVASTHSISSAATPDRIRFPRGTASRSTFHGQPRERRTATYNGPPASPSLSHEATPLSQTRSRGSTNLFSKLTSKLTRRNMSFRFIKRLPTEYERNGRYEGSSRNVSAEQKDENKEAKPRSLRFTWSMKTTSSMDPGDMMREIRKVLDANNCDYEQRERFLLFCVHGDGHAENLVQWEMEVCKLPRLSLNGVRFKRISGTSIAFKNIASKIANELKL
Sequence of UniProt Q68D91 (Q68D91 whole entry, looked up): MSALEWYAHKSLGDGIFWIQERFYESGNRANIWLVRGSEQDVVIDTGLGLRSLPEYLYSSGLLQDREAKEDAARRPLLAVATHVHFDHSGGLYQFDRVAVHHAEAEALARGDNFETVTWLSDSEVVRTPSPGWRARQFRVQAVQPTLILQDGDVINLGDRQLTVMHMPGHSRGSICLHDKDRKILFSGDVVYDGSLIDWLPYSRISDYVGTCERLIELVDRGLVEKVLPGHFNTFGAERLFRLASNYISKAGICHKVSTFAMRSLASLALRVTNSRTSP
Sequence of UniProt Q92615 (Q92615 whole entry, looked up): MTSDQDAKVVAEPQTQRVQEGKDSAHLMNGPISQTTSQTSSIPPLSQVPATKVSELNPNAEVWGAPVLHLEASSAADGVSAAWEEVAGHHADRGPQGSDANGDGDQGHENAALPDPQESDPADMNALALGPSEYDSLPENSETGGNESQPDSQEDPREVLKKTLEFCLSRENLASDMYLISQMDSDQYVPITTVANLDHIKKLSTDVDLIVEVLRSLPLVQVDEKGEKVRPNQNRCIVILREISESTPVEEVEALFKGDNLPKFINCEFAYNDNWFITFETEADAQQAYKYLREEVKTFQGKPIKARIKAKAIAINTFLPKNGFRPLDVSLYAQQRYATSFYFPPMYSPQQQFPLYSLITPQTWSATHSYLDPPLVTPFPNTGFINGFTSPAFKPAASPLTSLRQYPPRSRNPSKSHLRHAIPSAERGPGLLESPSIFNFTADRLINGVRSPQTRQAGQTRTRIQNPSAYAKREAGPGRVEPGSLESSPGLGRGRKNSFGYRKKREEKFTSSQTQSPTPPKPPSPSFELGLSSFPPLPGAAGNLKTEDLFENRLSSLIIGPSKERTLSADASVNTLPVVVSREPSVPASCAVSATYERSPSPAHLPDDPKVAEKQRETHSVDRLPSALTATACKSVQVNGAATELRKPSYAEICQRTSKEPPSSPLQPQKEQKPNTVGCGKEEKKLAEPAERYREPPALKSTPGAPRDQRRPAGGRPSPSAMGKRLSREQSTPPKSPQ
Sequence of UniProt Q96IZ6 (Q96IZ6 whole entry, looked up): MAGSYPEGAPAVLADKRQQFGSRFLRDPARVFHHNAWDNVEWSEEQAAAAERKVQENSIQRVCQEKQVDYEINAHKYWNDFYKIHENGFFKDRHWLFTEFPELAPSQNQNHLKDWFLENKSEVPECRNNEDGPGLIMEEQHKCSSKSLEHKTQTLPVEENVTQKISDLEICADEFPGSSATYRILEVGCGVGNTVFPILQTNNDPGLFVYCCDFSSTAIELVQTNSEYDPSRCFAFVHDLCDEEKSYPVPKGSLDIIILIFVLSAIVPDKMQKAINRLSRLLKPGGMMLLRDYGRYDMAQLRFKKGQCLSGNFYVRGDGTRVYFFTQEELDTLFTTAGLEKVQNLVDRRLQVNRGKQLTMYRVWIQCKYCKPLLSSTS
Sequence of UniProt P11279 (P11279 whole entry, looked up): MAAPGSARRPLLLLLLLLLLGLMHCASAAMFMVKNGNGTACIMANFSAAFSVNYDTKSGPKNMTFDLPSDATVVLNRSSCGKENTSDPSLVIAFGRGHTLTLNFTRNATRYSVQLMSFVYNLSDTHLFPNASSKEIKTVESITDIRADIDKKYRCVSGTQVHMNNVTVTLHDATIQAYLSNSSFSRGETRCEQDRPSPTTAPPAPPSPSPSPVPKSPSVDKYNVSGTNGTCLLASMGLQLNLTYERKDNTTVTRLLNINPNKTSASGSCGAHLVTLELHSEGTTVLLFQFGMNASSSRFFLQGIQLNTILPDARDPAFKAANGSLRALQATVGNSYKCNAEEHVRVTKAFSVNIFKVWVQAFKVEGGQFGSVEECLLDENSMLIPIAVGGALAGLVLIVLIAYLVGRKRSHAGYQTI
Sequence of UniProt Q9BTT4 (Q9BTT4 whole entry, looked up): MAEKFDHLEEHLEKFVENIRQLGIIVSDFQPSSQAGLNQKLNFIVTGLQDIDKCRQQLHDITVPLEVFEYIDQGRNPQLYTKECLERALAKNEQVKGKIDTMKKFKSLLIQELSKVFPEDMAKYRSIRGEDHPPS

Target | log2 fold change (alvocidib) | log2 fold change (Tubastatin A) | log2 fold change [1] | log2 fold change (defactinib) | log2 fold change [2] | log2 fold change (encorafenib) | log2 fold change [3] | log2 fold change (alisertib) | log2 fold change [4] | log2 fold change (gefitinib)
MINK1 (UniProt Q8N4C8) | -0.049 | -0.137 | 0.055 | 0.025 | 0.109 | -0.133 | 0.022 | 0.051 | -0.003 | –
LSS (UniProt P48449) | -0.011 | 0.021 | -0.03 | -0.026 | 0.021 | 0.031 | 0.02 | 0.011 | 0.032 | 0.055
LIG4 (UniProt P49917) | 0.02 | -0.025 | -0.04 | 0.063 | 0.005 | 0.048 | 0.415 (active) | -0.049 | -0.096 | -0.069
MIF (UniProt P14174) | -0.109 | 0.545 (active) | 0.103 | -0.05 | -0.145 | -0.028 | -0.013 | 0.005 | -0.006 | 0.068
LUZP1 (UniProt Q86V48) | -0.027 | -0.061 | 0.099 | -0.056 | 0.004 | 0.023 | -0.074 | -0.014 | 0.012 | 0.039
MED10 (UniProt Q9BTT4) | 0.038 | 0.041 | 0.042 | 0.068 | 0.045 | 0.11 | -0.185 | 0.082 | -0.03 | -0.045
MFF isoform 2 (UniProt Q9GZY8) | -0.046 | -0.038 | -0.052 | 0.027 | 0.024 | 0.068 | -0.113 | 0.042 | -0.075 | 0.048
MOCS1 isoform 8 (UniProt Q9NZB8) | -0.108 | -0.008 | 0.002 | 0.113 | -0.105 | 0.039 | -0.055 | -0.099 | 0.003 | 0.395 (active)
LRIF1 (UniProt Q5T3J3) | -0.018 | 0.075 | -0.035 | 0.002 | 0.126 | 0.049 | 0.052 | -0.03 | 0.234 | -0.039
MBD2 (UniProt Q9UBB5) | 0.026 | -0.06 | 0.001 | 0.022 | 0.083 | 0.013 | -0.061 | 0.031 | 0.024 | -0.016
MAP7D3 (UniProt Q8IWC1) | -0.063 | 0.015 | 0.037 | -0.379 (active) | -0.011 | 0.223 | 0.013 | 0.01 | -0.02 | 0.017
LYRM4 (UniProt Q9HD34) | 0.013 | 0.068 | -0.042 | 0 | 0.036 | -0.008 | 0 | 0.007 | 0 | 0.008
LPIN1 isoform 7 (UniProt Q14693) | -0.054 | -0.05 | -0.006 | 0.003 | -0.1 | 0.089 | -0.064 | -0.028 | 0.007 | -0.04
MAD2L1BP isoform 3 (UniProt Q15013) | 0.047 | -0.135 | 0.088 | 0.068 | -0.012 | 0.138 | 0.234 | 0.052 | -0.009 | -0.054
MAPK8 isoform 3 (UniProt P45983) | 0.01 | -0.111 | 0.541 (active) | -0.07 | -0.144 | 0.135 | 0 | -0.022 | 0.003 | -0.042
MRPL46 (UniProt Q9H2W6) | 0.125 | -0.097 | 0.28 | 0.051 | 0.058 | -0.032 | 0 | 0.02 | -0.045 | 0.041
LARP4B (UniProt Q92615) | 0.001 | -0.118 | 0.005 | 0.023 | -0.027 | 0.024 | 0.015 | 0.025 | -0.013 | -0.006
LAMP1 (UniProt P11279) | -0.242 | 0.051 | -0.013 | -0.03 | 0.059 | 0.015 | -0.047 | 0.017 | 0.028 | 0.053
MED12 isoform 2 (UniProt Q93074) | -0.022 | -0.161 | -0.02 | 0.029 | -0.041 | 0.028 | 0.06 | 0.016 | -0.011 | 0.027
KIF22 (UniProt Q14807) | -0.121 | 0.099 | -0.059 | 0.175 | 0.137 | 0.012 | -0.017 | 0.011 | 0.171 | -0.013
KIF15 (UniProt Q9NS87) | -0.002 | -0.058 | 0.006 | -0.011 | 0.006 | 0.01 | 0.121 | -0.013 | -0.014 | 0.003
MLST8 (UniProt Q9BVC4) | 0.009 | -0.072 | -0.059 | -0.023 | -0.059 | -0.012 | 0.038 | -0.016 | -0.01 | -0.004
MBLAC2 (UniProt Q68D91) | -0.011 | 0.033 | 0.041 | 0.059 | -0.096 | 0.06 | -0.003 | 0.005 | 0.013 | 0.033
KRAS (UniProt P01116) | -0.071 | 0.059 | -0.048 | -0.01 | -0.005 | 0.01 | 0.043 | -0.016 | -0.042 | 0.139
MAP2K7 isoform 4 (UniProt O14733) | 0.023 | -0.15 | 0.023 | -0.035 | 0.036 | -0.059 | 0.177 | 0.006 | -0.009 | -0.08
MAPK14 isoform 2 (UniProt Q16539) | 0.154 | -0.121 | 0.299 | 0.01 | -0.041 | 0.454 | 0.257 | -0.065 | -0.004 | 0.144
MARK3 (UniProt P27448) | -0.071 | -0.119 | -0.188 | -0.158 | 0.113 | 0.038 | 0.129 | 0.006 | 0.003 | -0.02
LARS2 (UniProt Q15031) | 0.021 | -0.06 | -0.047 | 0.013 | -0.088 | 0.038 | -0.115 | 0.051 | 0.007 | 0.012
METTL2A (UniProt Q96IZ6) | 0.023 | -0.079 | 0.058 | 0.019 | -0.028 | -0.007 | 0.055 | -0.057 | 0.029 | 0.04
MAP4 (UniProt P27816) | -0.023 | 0.043 | 0.016 | -0.02 | 0.037 | -0.024 | -0.031 | -0.007 | 0.014 | -0.02

— the supplement of paper PMC10849652
